# MLL CXXC-DNA inh: MLL CXXC-DNA interaction inhibition | Q03164 | MLL-CXXC / FITC-HOXA9 DNA fluorescence polarization | Potency, µM (top dose mostly 115 µM), for inactives: at the highest dose activity change, negative = inhibition, usual class: inhibitors | actives 0.037% (n = 290,000); active means well fitted inhibition curve with a large enough effect in the polarisation, with a control signal flat, not every such curve was filed as active; inconclusive means small, poorly fitted or top-dose-only effect, or effect the other way, or a change in a side signal; inactive means no such curve, though single readings can be large or run the other way; the % refers to the polarisation; further: potency means the concentration at half of the fitted maximal effect
#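 Steps: dispense CXXC domain solution (7 uM) → pin compounds or unlabeled HOX-A9 DNA control → 5 min ambient → add FLSN-HOX-A9 solution (50 nM) → spin → 30 min ambient → fluorescence polarization. Tris pH 7.5/NaCl/DTT/BSA buffer.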
# Menin-MLL FL inh: displaces fluorescein MLL peptide from human menin. AID 1766. 290,000 tested, under 10 active. FP activity change, % at 61.4 µM. Fluorescence polarization, fluorescein-MLL peptide displacement from menin; active means well fitted curve in the direction sought with a large enough effect in the polarisation, not every such curve was filed as active; inconclusive means small, poorly fitted or top-dose-only effect, or effect the other way, or a change in a side signal; inactive means no such curve, though single readings can be large or run the other way; the % refers to the polarisation; further: % of control where 0% means no effect
# Menin-MLL TR inh: menin-MLL binding inhibition, Texas Red mutant peptide; Menin + Texas Red MLL mutant peptide, fluorescence polarization; Potency, µM (series often up to 61.6 µM), for inactives: top-dose FP activity change, negative = inhibition, most hits filed as inhibitors; O00255; actives 0.23% (n = 270,000); active means well fitted inhibition curve with a large enough effect in the polarisation, with a control signal flat, not every such curve was filed as active; inconclusive means small, poorly fitted or top-dose-only effect, or effect the other way, or a change in a side signal; inactive means no such curve, though single readings can be large or run the other way; the % refers to the polarisation; further: potency means the concentration at half of the fitted maximal effect; % of control where 0% means no effect
# LMNA splice mod: modulators of lamin A splicing | Potency, µM (highest dose often 46.1 µM), without a hit: top-dose ratio change, negative = inhibition, usual class: inhibitors | HeLa LMNA splicing GFP/RFP minigene ratio, 48 h | AID 1487 | actives 0.01% (n = 200,000); active means well fitted inhibition curve with a large enough effect in the signal ratio, with a control signal flat, not every such curve was filed as active; inconclusive means small, poorly fitted or top-dose-only effect, or effect the other way, or a change in a side signal; the % refers to the signal ratio; further: potency means the concentration at half of the fitted maximal effect; on the % scale 0 is the no-effect control and ±100 the full control effect
#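 S3 HeLa cells stably expressing lamin A-EGFP splicing minigene plus DsRed2, 600 cells/well, 48 h compound exposure at 37C. Laser-scanning cytometry; analysed as GFP (500-530 nm)/RFP (575-640 nm) total intensity ratio; 0.5% DMSO vehicle.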
# MLL CXXC Fl: inhibitors of human MLL CXXC domain-DNA interaction; shares compounds with MLL CXXC-DNA inh; MLL CXXC-DNA binding, fluorescein FP; Potency, µM (titrated, usually from 345 µM), for inactives: at the highest dose activity change, negative = inhibition, most hits filed as inhibitors; actives 70% (n = 200); AID 624160; further: potency means the concentration at half of the fitted maximal effect; nearly all actives have a fitted effect of over 80% in size
# MLL CXXC TxRed: inhibitors of human MLL CXXC domain-DNA interaction, Texas Red format. shares compounds with MLL CXXC-DNA inh. MLL CXXC-DNA binding, Texas Red fluorescence polarization. Potency, µM (top dose mostly 345 µM), for inactives: at the top dose activity change, negative = inhibition, most hits filed as inhibitors. actives 40% (n = 200); further: potency means the concentration at half of the fitted maximal effect; on the % scale 0 is the no-effect control and ±100 the full control effect; nearly all actives have a fitted effect of over 75% in size
# MLL CXXC TRF: disrupts human MLL CXXC domain binding to DNA by HTRF; shares compounds with MLL CXXC-DNA inh; MLL CXXC-DNA binding, HTRF, biochemical; Potency, µM (doses to about 172 µM), for the others: top-dose activity change, negative = inhibition, actives largely listed as inhibitors; actives 30% (n = 210); AID 624162; further: on the % scale 0 is the no-effect control and ±100 the full control effect; nearly all actives have a fitted effect of over 80% in size
# An asterisk follows results filed as active; ? = inconclusive; . = no result shown; ! = repeats disagree; [ ] = dose if it differs, or a comment. This is one part of a sample in which hits are shown more often than they occur. Unless noted, the call rests on the fitted dose curve; in most records, active means well fitted inhibition curve with a large enough effect; inconclusive means small, poorly fitted or top-dose-only effect; inactive means no such curve, though single readings can be large or run the other way.
SMILES,MLL CXXC-DNA inh,Menin-MLL FL inh,Menin-MLL TR inh,LMNA splice mod,others
N.N.N.N.N.N.N.N.N.N.N.N.N.N.O.O.[Cl-].[Cl-].[Cl-].[Cl-].[Cl-].[Cl-].[Ru].[Ru].[Ru],?,?,25.1µM*,?,
O=P(O)(O)C(Cl)(Cl)P(=O)(O)O,35.5µM*,-4.7,-2.1%,?,MLL CXXC Fl=?;MLL CXXC TxRed=?;MLL CXXC TRF=24.3µM*
COC[C@H]1OC(=O)c2coc3c2[C@@]1(C)C1=C(C3=O)[C@H]2CCC(=O)[C@@]2(C)C[C@H]1OC(C)=O,.,?,10µM*,.,
NC1CCCC[C@H]1N (stereo partly specified),.,-0.5,0.5%,.,
CC(C)c1cc2c(c(O)c1O)[C@@]1(C(=O)O)CCCC(C)(C)[C@@H]1CC2,.,0.5,?,.,
CN1C2CC(OC(=O)C(CO)c3ccccc3)C[C@@H]1[C@H]1OC21 (stereo partly specified),.,2.5,4.0%,.,
CN1CCN(C(=O)COc2ccc(-c3nc4ccccc4s3)cc2)CC1,-1.3%,1.9,12.6µM*,-2.6%,
C#C[C@]1(O)CC[C@H]2[C@@H]3CCC4=CC(=O)CC[C@]4(C)[C@H]3CC[C@@]21C,1.3%,0.2,6.3%,?,
COc1cc(C=C2C(=O)NC(=O)NC2=O)ccc1O,?,?,23.5%,.,MLL CXXC Fl=56.5µM*;MLL CXXC TxRed=159µM*;MLL CXXC TRF=122µM*
COc1ccc(CNCCc2c(C)[nH]c3ccc(OC(F)(F)F)cc23)c(OC)c1,8.5%,-18.5,28.2µM*,.,
COc1ccc(OCCOc2cccc(C=C3C(=O)NC(=O)NC3=O)c2)cc1,?,-1.0,49.4%,.,MLL CXXC Fl=44.8µM*;MLL CXXC TxRed=?;MLL CXXC TRF=38.5µM*
CCCCCCCCCCCCCCCC[N+](C)(C)C,?,1.8,28.2µM*!,?,
O=C1NC(=S)NC(=O)C12C(c1ccc(F)cc1)NC(=S)NC2c1ccc(F)cc1 (stereo unspecified),?,1.0,.,-3.3%,MLL CXXC Fl=?;MLL CXXC TxRed=30.7%;MLL CXXC TRF=-9.9%
CCCCN1C(=O)/C(=C/c2ccc(N(C)C)cc2)C(=O)N(Cc2ccco2)C1=O,?,?,25.1µM*,5.5%,
CCC(CC)N1CCN(Cc2nc3ccccc3c(=O)n2-c2ccc(F)cc2)CC1,2.7%,-9.7,-10.0%,.,
COC(=O)[C@@H]1C[C@H]1[C@@H](NP(=O)(c1ccccc1)c1ccccc1)c1ccccc1,4.9%,1.2,0.141µM*!,?,
Oc1cc[c]([Hg][Cl])cc1,-8.1%,-5.7,3.5%,.,
O=c1c2ccccc2nc(CN2CCCCCC2)n1-c1ccc(F)cc1,9.7%,-27.1,17.8µM*,-8.9%,
N#CC(=Cc1ccc(O)c(O)c1)C(N)=S,41.5%,?,10.8%,?,
CC(=O)[C@@]1(O)CC[C@H]2C3CCC4=CC(=O)CC[C@]4(C)C3CC[C@@]21C (stereo partly specified),-1.4%,9.1,?,?,
COc1ccc2[nH]c(C)c(CCNCc3cc(OC)c(OC)c(OC)c3)c2c1,0.2%,?,-4.7%,-33.1%[46 µM],
C#C[C@]1(O)CCC2C3CCC4=C/C(=N/OCC(=O)NC(C)C(=O)NC(CCSC)C(=O)O)CC[C@]4(C)C3CC[C@@]21C (stereo partly specified),4.0%,-16.0,25.1µM*,.,
CC(C)Nc1ccc(Nc2ccccc2)cc1,2.2%,-3.2,-10.2%,1.41µM*,
COC(=O)[C@H]1C[C@@H]1[C@H](NP(=O)(c1ccccc1)c1ccccc1)c1ccccc1,5.3%,-0.5,0.1%,-4.6%,
COC1CC(O[C@H]2/C(C)=C/CC3CC(C[C@]4(CCC(C)C(C5CCCCC5)O4)O3)OC(=O)[C@H]3C=C(C)/C(=N/O)C4OC/C(=C\C=C\[C@@H]2C)[C@@]43O)OC(C)C1O (stereo partly specified),9.2%,-2.1,22.4µM*,?,
SMILES,MLL CXXC-DNA inh,Menin-MLL FL inh,Menin-MLL TR inh,LMNA splice mod,others
CCN1CCN(Cc2nc3ccc([N+](=O)[O-])cc3c(=O)n2-c2ccccc2F)CC1,?,-10.9,10µM*,.,
CN(C)c1ccc(C=C2C(=O)NC(=O)NC2=O)cc1[N+](=O)[O-],-7.7%,-0.5,13.9%,-19.0%[46 µM],
CN(CCOc1ccc(C=C2C(=O)NC(=O)NC2=O)cc1)c1ccccn1,-3.3%,-0.1,7.3%,.,
CCCCCCCC/C=C\CCCCCCCC(=O)OC[C@@H](COP(O)(O)=S)OC,.,-11.4,-0.5%,.,
O=C1C=CC(=O)c2c1ccc1c2ccc2ccccc21,.,0.7[24.8 µM],?,?,
Cc1ccc2nc3sc(=O)sc3nc2c1,.,-24.0,19.6%,.,
CCOc1cc(C=C2C(=O)NC(=O)NC2=O)cc([N+](=O)[O-])c1O,31.6µM*,-6.5,?,.,MLL CXXC Fl=20µM*;MLL CXXC TxRed=89.5µM*;MLL CXXC TRF=19.3µM*
CCC(C)C1O[C@]2(C=CC1C)CC1CC(C/C=C(\C)[C@H](OC3CC(OC)C(O[C@H]4CC(OC)[C@@H](O)C(C)O4)C(C)O3)[C@@H](C)/C=C/C=C3\COC4C(O)C(C)=C[C@H](C(=O)O1)[C@@]34O)O2 (stereo partly specified),1.7%,-2.5,?,.,
